NADH enzymes: blocks coupling enzymes of NAD/NADH assays; coupled PK/LDH NADH assays, four targets; IC50, µM (top dose mostly 10 µM), inactives show top-dose inhibition; 0.02% of 65,000 active;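 active means single-dose screening hits from any of four coupled enzyme assays that gave an IC50 when retested across doses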;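 further: the DPM-DC format reads NADH fluorescence rather than 340 nm absorbance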
PMK inhibit: blocks S. pneumoniae phosphomevalonate kinase; AID 539; inhibition, % at 10 µM; purified PMK, PK/LDH-coupled NADH absorbance 340 nm; 0.49% of 65,000 active;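 active means top-ranked compounds by inhibition in the single 10 µM screen, taking a fixed number of the strongest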;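 further: 0% = full reaction with DMSO carrier and 100% = background rate without enzyme reaction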
Autofluor 339: intrinsic fluorescence of library compounds, ex339/em460 – biochemical, MLSMR library, data from DPM-DC assay, artefact control, profiling panel; compound autofluorescence, ex339/em460 nm, NADH buffer; active compounds read high; 1 = no-compound wells, NADH background; 5.5% of 65,000 active; AID 709; fluorescence fold increase at 10 µM;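 active means at 10 µM, mean starting fluorescence two-fold or more over control wells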;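 further: signal is the first read of a kinetic run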
DPM-DC inhibit: inhibitors of Streptococcus pneumoniae diphosphomevalonate decarboxylase; 0.49% of 65,000 active; calls only at 10 µM; purified DPM-DC, PK/LDH coupled NADH fluorescence; AID 556;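 active means the 320 compounds with the highest percent inhibition in the single-dose primary screen, excluding strongly autofluorescent ones, cut at about 32% in these data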;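 further: kinetic rate of NADH fluorescence loss reporting ADP formed by the decarboxylase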
Spn MK inh: inhibitors of Streptococcus pneumoniae mevalonate kinase. purified MK, PK/LDH-coupled NADH absorbance 340 nm. inhibition, % at 10 µM. 0.48% of 65,000 active. AID 555;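 active means ranked among the strongest by inhibition in the single 10 µM screen, a fixed top-ranked set picked for dose follow-up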
Abs 340nm: compound absorbs light at 340 nm; compound absorbance at 340 nm, fold over control; fold change at 10 µM; 65,000 tested, under 10 active; AID 708;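 active means at 10 µM dose, initial 340 nm absorbance at least 2 fold that of control wells; inactive means change under 2 fold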;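 further: initial absorbance extrapolated from kinetic A340 decline of NADH oxidation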
Numbers without * were called inactive; i = inactive; / = no result given; + = active, no number. Compounds with a hit are over-represented: about 6.8% of the library has one in this group of screens.

SMILES | NADH enzymes | PMK inhibit | Autofluor 339 | DPM-DC inhibit | Spn MK inh | Abs 340nm
N#CCCn1c(-c2nonc2NC(=O)c2ccccc2Cl)nc2ccccc21 | 7% | 9 | 1.6 | i | 11 | 0.99
O=c1cc(NCCO)c2ccccc2o1 | 2% | 0 | 1.1 | i | 6 | 1.1
CCOC(=O)CCc1c(C)c2ccc(OC(C)C(=O)OCC)c(C)c2oc1=O (stereo not given) | 2% | 3 | 3.8* | / | 1 | 1.1
N#Cc1nc(-c2ccc(OCc3ccccc3Cl)cc2)oc1NCCCn1ccnc1 | 1% | 0 | 2.3* | i | 2 | 1.1
Cc1ccccc1N1C(=O)N(c2cccc(C(F)(F)F)c2)C2CS(=O)(=O)CC21 (stereo not given) | 4% | 5 | 1.1 | i | 7 | 0.98
CNc1nc2sc3c(c2c(=O)n1C)CC(C)(C)SC3 | 5% | 2 | 2.2* | i | 6 | 1
CCc1c(C)c2ccc(O)c(CN(C)C)c2oc1=O | 6% | 0 | 2.3* | / | 12 | 1.2
CCOC(=O)C1CCCN(C(=O)CCn2nc(-c3ccccc3)ccc2=O)C1 (stereo not given) | 6% | 17 | 1.2 | i | 0 | 1
O=C(CSCc1cccc(F)c1)N1CCN(c2ccccc2)CC1 | 12% | 25* | 1 | i | 7 | 1
Cc1ccc(CSc2nc3c(c(=O)[nH]2)C(c2ccncc2)C2=C(CCCC2=O)N3)cc1 (stereo not given) | 5% | 9 | 2.4* | / | 4 | 1
O=c1oc2c(CN3CCCCCC3)c(O)ccc2cc1-c1nc2ccccc2[nH]1 | 3% | 5 | 4.7* | / | 0 | 1.1
Cc1nn(-c2ccccc2)c2nc(N)c(C#N)c(-c3ccc(F)cc3)c12 | 9% | 6 | 3.8* | / | 11 | 1
CN(C)CCCNC(=O)CCC1CCCCC1 | 3% | 0 | 1 | i | 2 | 0.96
CN(C(=O)c1cnccn1)c1nnc(-c2cccnc2)s1 | 11% | 30* | 1.3 | i | 3 | 1
C=CCNc1oc(-c2ccc(OC)cc2)nc1C#N | 3% | 3 | 3.7* | / | 3 | 1
CCOC(=O)c1cnn2c1[nH]c(=O)c1ccccc12 | 6% | 6 | 2.3* | / | 6 | 1
N#Cc1ccc(-c2cccnc2)nc1SCC(=O)Nc1sc2c(c1C#N)CCC2 | 45% | 47 | 1.1 | i | 62* | 1.1
CCOc1cc(S(=O)(=O)NCCc2cccc(C)c2)c(OCC)cc1-n1cnnn1 | 8% | 11 | 3.7* | / | 4 | 1
CCCC(=O)Nc1cc(OC)c(OC)cc1C(=O)O | 0% | 0 | 1.2 | i | 0 | 1.1
COc1ccc(C2OC(=O)CC2C(=O)NC2CCCCCC2)cc1OC (stereo not given) | 4% | 13 | 1 | i | 0 | 0.98
O=c1oc2c(CN3CCOCC3)c(O)ccc2c2c1CCCC2 | 12% | 15 | 3.8* | / | 8 | 1.1
COc1ccc(C2=CC(c3ccc(C)cc3)n3nnnc3N2)cc1 (stereo not given) | 3% | 10 | 1.3 | i | 0 | 1.1
CN(C(=O)c1cccnc1)c1nnc(-c2ccccn2)s1 | 12% | 20 | 2.2* | i | 6 | 0.94
CC1CCCN(c2nc3c(c(=O)[nH]c(=O)n3C)n2CCSc2ncccn2)C1 (stereo not given) | 7% | 11 | 1 | i | 6 | 1.1
CCOC(=O)CNC(=O)Nc1nnc(-c2ccc(OCC)cc2)o1 | 7% | 28* | 1.5 | i | 4 | 1
SMILES | NADH enzymes | PMK inhibit | Autofluor 339 | DPM-DC inhibit | Spn MK inh | Abs 340nm
CCN(C(=O)c1cc2cc(OC)ccc2oc1=O)c1ccccc1 | 7% | 10 | 1.4 | i | 7 | 1.1
Cc1ccc(-c2csc3ncnc(Sc4nnc(CN5CCCCCC5=O)o4)c23)cc1 | 9% | 14 | 1.1 | i | 13 | 1
Cc1ccc(-c2nnn(CC(=O)N(Cc3ccccc3)C(C(=O)NC3CCCC3)c3ccncc3)n2)o1 (stereo not given) | 2% | 5 | 1.1 | i | 0 | 1
CN(C)CCNC(=O)c1ccc2c(c1)N(Cc1ccc(F)cc1)CCS2 | 15% | 20 | 2* | / | 10 | 1
CCOC(=O)C1CCCN(C(=O)C2CCCN(S(C)(=O)=O)C2)C1 (stereo not given) | 9% | 26* | 1.1 | i | 1 | 0.99
CCOC(=O)c1c(C)nc2c(C#N)cnn2c1C | 13% | 2 | 2.4* | i | 11 | 1
O=C(NCCN1C(=O)CCC1=O)c1ccncc1 | 5% | 7 | 1.1 | i | 8 | 0.99
Cc1ccc(C(=O)c2cc3c(cc2N)OCCO3)cc1 | 9% | 27* | 1.1 | i | 0 | 1.1
COc1ccccc1NC(=O)c1oc2ccccc2c1NC(=O)c1cc(OC)c(OC)c(OC)c1 | 1% | 3 | 3.2* | / | 0 | 1
CCOC(=O)c1c(C)cccc1OCC(N)=O | 2% | 2 | 1.1 | i | 5 | 1
CN(C)CCNC(=O)c1ccc(CS(=O)(=O)c2ccc(Br)cc2)o1 | 5% | 8 | 1.2 | i | 6 | 1.1
COc1ccccc1CNC(=O)COc1ccccc1OC | 4% | 3 | 1.1 | i | 6 | 1
CCCCNC(=O)COC(=O)c1cc2c(C)nn(-c3ccccc3)c2s1 | 13% | 17 | 2.5* | i | 8 | 1
CC1=C(C(N)=O)C(c2ccccn2)n2nc(SCc3ccccc3)nc2N1 (stereo not given) | 4% | 2 | 1 | i | 3 | 0.99
CCCCc1cc(=O)oc2cc(OCC(=O)N(CC)CC)ccc12 | 5% | 0 | 2.2* | / | 9 | 1.1
CCc1cc2c(=O)c(Oc3ccccc3)c(C)oc2cc1O | 2% | 0 | 2.2* | / | 4 | 1.1
CCc1cc2c(=O)c(-c3nc4ccccc4n3C)coc2c(CN2CCOCC2)c1O | 12% | 6 | 1.3 | i | 1 | 1.2
O=c1oc2ccccc2cc1-c1cn2cccnc2n1 | 20% | 19 | 3.6* | / | 20 | 1.2
Cc1nccn1CC(O)COC1CCCCC1 (stereo not given) | 7% | 1 | 1 | i | 20 | 0.98
CCN(CCO)Cc1cc(=O)oc2c(C)c(C)ccc12 | 1% | 0 | 1.2 | i | 4 | 1.1
Cc1cc(=S)n(-c2ccccc2)n1C | 5% | 7 | 1.1 | i | 6 | 1
CCOCCCn1c(=N)c(C(=O)NCc2ccc3c(c2)OCO3)cc2c(=O)n3cccc(C)c3nc21 | 17% | 10 | 2.7* | i | 12 | 1.1
CCOc1ccccc1NC(=O)N1CCCC1C(=O)Nc1ccc(-n2cnnn2)c(C)c1 (stereo not given) | 5% | 12 | 1 | i | 4 | 1
COc1cccc(CNC(=O)C2CCN(S(=O)(=O)N3CC(C)CC(C)C3)CC2)c1 (stereo not given) | 8% | 24 | 1 | i | 0 | 1
COc1ccc(/C(O)=C2/C(=O)C(=O)N(CCN3CCOCC3)C2c2ccccn2)cc1 (stereo not given) | 2% | 1 | 1 | i | 3 | 1.1
COc1ccc(CN2CCN(c3ncccn3)CC2)c(OC)c1 | 22% | 16 | 1.1 | i | 49* | 1.1
